Data on 87 molecules can be found in paper PMC4336329 (PLoS ONE, 2015).

Among all 310,000 compounds or so, about 14,000 (4.5%) showed an effect of 50% or more. The effect is printed as a negative number. For the sample, strong results were picked, then their nearest neighbours and some compounds at random.
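Further: peak tail current of the secondary pulse compared with the same well before compound.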

For this assay, the target named is human ether-à-go-go-related gene (hERG) potassium channel (human, UniProt Q12809). The experiment in a line: primary screen, population patch clamp on CHO cells stably expressing hERG; higher = less effect of the substance.
Sequence of human ether-à-go-go-related gene (hERG) potassium channel (Q12809 whole entry, looked up): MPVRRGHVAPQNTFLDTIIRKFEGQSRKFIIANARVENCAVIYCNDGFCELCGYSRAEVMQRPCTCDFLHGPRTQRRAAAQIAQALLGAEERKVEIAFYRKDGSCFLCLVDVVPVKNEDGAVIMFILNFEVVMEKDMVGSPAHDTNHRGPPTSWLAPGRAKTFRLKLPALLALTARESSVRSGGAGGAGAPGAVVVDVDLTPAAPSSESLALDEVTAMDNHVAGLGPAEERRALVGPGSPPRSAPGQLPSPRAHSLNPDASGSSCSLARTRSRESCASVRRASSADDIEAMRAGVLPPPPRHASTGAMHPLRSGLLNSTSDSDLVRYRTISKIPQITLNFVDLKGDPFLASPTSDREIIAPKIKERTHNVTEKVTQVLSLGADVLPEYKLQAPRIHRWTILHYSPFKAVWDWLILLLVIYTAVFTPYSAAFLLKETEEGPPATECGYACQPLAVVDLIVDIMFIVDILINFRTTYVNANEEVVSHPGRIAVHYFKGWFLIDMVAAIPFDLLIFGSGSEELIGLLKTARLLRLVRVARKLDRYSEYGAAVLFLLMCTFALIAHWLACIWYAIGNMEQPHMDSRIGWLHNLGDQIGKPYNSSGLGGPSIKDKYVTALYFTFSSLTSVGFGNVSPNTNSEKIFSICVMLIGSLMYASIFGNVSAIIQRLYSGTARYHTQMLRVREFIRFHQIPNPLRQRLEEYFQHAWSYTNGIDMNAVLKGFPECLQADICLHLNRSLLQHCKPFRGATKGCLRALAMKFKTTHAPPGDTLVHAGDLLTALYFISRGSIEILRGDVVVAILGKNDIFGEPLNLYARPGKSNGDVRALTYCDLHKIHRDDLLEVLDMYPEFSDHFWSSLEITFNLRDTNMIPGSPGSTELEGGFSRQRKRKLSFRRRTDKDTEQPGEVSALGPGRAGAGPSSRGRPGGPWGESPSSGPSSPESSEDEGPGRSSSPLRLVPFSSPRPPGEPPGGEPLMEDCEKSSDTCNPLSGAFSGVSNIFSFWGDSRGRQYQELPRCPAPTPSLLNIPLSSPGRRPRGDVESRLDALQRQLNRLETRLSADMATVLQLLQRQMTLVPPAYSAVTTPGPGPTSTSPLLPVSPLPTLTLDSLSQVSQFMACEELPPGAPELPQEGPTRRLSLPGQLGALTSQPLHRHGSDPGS
With `Cc1c(CN2CCc3c([nH]c4ccccc34)C2CC(C)C)cnn1C` (stereo not drawn), the “hERG current change (%, negative = inhibition) at 10uM” value is -36%.

For the molecule `FC(F)(F)c1cccc(N2Cc3ccccc3C2)c1`, the “hERG current change (%, negative = inhibition) at 10uM” value was 6.28%. With `N#Cc1ccc(-c2cn(-c3ccccc3)c3[n+]2CCCS3)cc1.[Br-]` the figure was 16.3%; with `COc1ccc(CC(=O)NNS(=O)(=O)c2ccc(F)cc2)cc1OC`, 0.969%. With `CCC(C)(C)NC(=O)Cc1ccccc1OC` the figure was 23%; with `Cc1ccc(C2=NS(=O)(=O)N(C)C(C(=O)NCc3cccs3)=C2)cc1`, -8.57%; with `COc1ccc(C(=O)NCCSCc2ccccc2)cc1OC`, -5.31%.

As to `CCOc1[nH]n(-c2ccccc2)c(=O)c1C=NCc1ccncc1`, the “hERG current change (%, negative = inhibition) at 10uM” value is given as -50%.

With `COc1ccc2c(c1)sc(N)[n+]2Cc1cc(C)cc2cccnc12.[Br-]`, the “hERG current change (%, negative = inhibition) at 10uM” value is reported as -74%. Regarding `CCOC(=O)N1CCN(C(=O)Cn2ncc3c2-c2ccccc2OC3)CC1`, the “hERG current change (%, negative = inhibition) at 10uM” value is on record as -3.57%. With `COc1cc2c(cc1OC)C(C)N(C(=O)/C=C/c1cc(OC)c(OC)c(OC)c1)CC2` (stereo not drawn) the figure was 7.57%. As to `Cc1ccc2c(C(=O)CN3CCCCC3)c(C)[nH]c2c1`, the “hERG current change (%, negative = inhibition) at 10uM” value was -11.1%. As for `O=c1cc(CSc2nnc(-c3cccs3)n2Cc2ccccc2)nc2sc3ccccc3n12`, the “hERG current change (%, negative = inhibition) at 10uM” value is -53.5%.

Regarding `Cc1ccc(C(=O)Nc2ccccn2)cc1S(=O)(=O)N1CCOCC1`, the “hERG current change (%, negative = inhibition) at 10uM” value is recorded as -5.72%. As for `Cc1ccc(C(=O)NCC(=O)NC2CCC(C)CC2)s1` (stereo not drawn), the “hERG current change (%, negative = inhibition) at 10uM” value was found to be 2.47%.

With `O=C(CCNC(=O)c1ccc([N+](=O)[O-])cc1)Nc1ccccc1N1CCCCC1`, the “hERG current change (%, negative = inhibition) at 10uM” value is -34.9%. Turning to `CCc1ccccc1OCCCCN1CCCCC1.O=C(O)C(=O)O`, the “hERG current change (%, negative = inhibition) at 10uM” value came to -30%.

For `CCOC(=O)c1[nH]c2ccccc2c1NC(=O)CN(C)C`, the “hERG current change (%, negative = inhibition) at 10uM” value was 7.08%. As to `O=C(CCNC(=O)c1ccc([N+](=O)[O-])cc1)Nc1ccccc1N1CCCC1`, the “hERG current change (%, negative = inhibition) at 10uM” value is given as -34.6%. For `CCC(C)NC(=O)COC(=O)c1cccnc1Nc1ccccc1F` (stereo not drawn), the “hERG current change (%, negative = inhibition) at 10uM” value is on record as 8.21%. On to `C=CCOc1ccc(CNc2ccc3[nH]c(=O)[nH]c3c2)cc1`, for which the “hERG current change (%, negative = inhibition) at 10uM” value was 1.57%. Take `CSCCC(NC(=O)c1ccc([N+](=O)[O-])cc1Cl)C(=O)OCC(=O)NCCCc1ccccc1` (stereo not drawn): the “hERG current change (%, negative = inhibition) at 10uM” value was -57.8%. With `O=C(C1COc2ccccc2O1)N1CCN(c2nc3ccccc3s2)CC1` (stereo not drawn) the figure was -27.9%; with `C=CCNC(=S)N1CCN(c2ccc([N+](=O)[O-])cc2)CC1`, -63.6%; with `O=S(=O)(Nc1ccccn1)c1ccc(Br)cc1`, -2.97%.

Turning to `Cc1ccc2c(c1)c1c(n2CC(O)CN2CCC(C)CC2)CCCC1` (stereo not drawn), the “hERG current change (%, negative = inhibition) at 10uM” value is reported as -58.1%. As for `Cl.c1ccc(CN2CCN(c3nc(NCc4ccco4)c4ccccc4n3)CC2)cc1`, the “hERG current change (%, negative = inhibition) at 10uM” value is listed as -68.3%. Consider `O=C(C(NS(=O)(=O)c1cccc2nsnc12)c1ccccc1)N1CCN(c2ccccn2)CC1` (stereo not drawn), for which the “hERG current change (%, negative = inhibition) at 10uM” value is -64.8%. `CC(O)C[NH+]=c1cc(-c2ccccc2)oc2ccc(Cl)cc12.F[B-](F)(F)F` (stereo not drawn): the “hERG current change (%, negative = inhibition) at 10uM” value is recorded as -69.4%. Regarding `CCc1ccccc1NC(=O)c1cc([N+](=O)[O-])ccc1N1CCOCC1`, the “hERG current change (%, negative = inhibition) at 10uM” value is -16.5%. In the case of `CCOC(=O)N1CCC(NC(=O)c2oc3c(C)c(C)ccc3c2C)CC1`, the “hERG current change (%, negative = inhibition) at 10uM” value was -32.2%. With `Cc1ccc(NC(=O)c2ccc(Cl)cc2[N+](=O)[O-])nc1` the figure was 6.4%; with `CC(=O)Nc1ccc(S(=O)(=O)NCC2CCC(C(=O)N3CC(C)CC(C)C3)CC2)cc1` (stereo not drawn), 5.39%; with `CCOC(=O)CSc1nc2cc3c(cc2cc1C#N)OCCO3`, 19%.

`CC(C)Cn1cnc2c(c(-c3ccccc3)c(-c3ccccc3)n2Cc2ccco2)c1=N`: the “hERG current change (%, negative = inhibition) at 10uM” value is on record as -73.3%. Turning to `Cn1cccc1Cc1nnc(SCC(=O)Nc2cccc(F)c2)n1CCc1ccccc1`, the “hERG current change (%, negative = inhibition) at 10uM” value is recorded as -20.3%. With `NC(=O)CN1CCN(S(=O)(=O)c2ccc(Br)cc2)CC1`, the “hERG current change (%, negative = inhibition) at 10uM” value is given as 22.4%. With `Cc1c(CC(=O)NCC(=O)NCC(=O)O)c(=O)oc2cc3c(cc12)CCC(C)(C)O3`, the “hERG current change (%, negative = inhibition) at 10uM” value was 12.5%.

Turning to `Cc1ccc(C(C)C)c(OCCn2ccnc2C)c1.O=C(O)C(=O)O`, the “hERG current change (%, negative = inhibition) at 10uM” value amounted to -35.1%.

Regarding `CC(C)CN1CCC(CNC(=O)CCc2nnc(Cc3c[nH]c4ccccc34)o2)CC1`, the “hERG current change (%, negative = inhibition) at 10uM” value stood at -1.27%. For `COC(=O)[C@@H]1Cc2c([nH]c3ccccc23)C(C)N1C(=O)c1ccccc1` (stereo partly drawn), the “hERG current change (%, negative = inhibition) at 10uM” value was found to be 3.27%. Regarding `COc1cccc(NC(=S)N(CCCN2CCC(C)CC2)Cc2cccs2)c1`, the “hERG current change (%, negative = inhibition) at 10uM” value is listed as -59.2%. With `Cc1ccnc(NCc2ccccc2O)c1` the figure was 14.6%. As to `O=C(Nc1ccc(C(=O)N2CCCCC2)cc1)c1ccccc1Br`, the “hERG current change (%, negative = inhibition) at 10uM” value is listed as 8.24%.

As to `Cc1cccc(-c2nnc(SCC(=O)O)n2Cc2ccccc2)c1`, the “hERG current change (%, negative = inhibition) at 10uM” value is recorded as -6.26%.

In the case of `O=C(c1cccs1)N(Cc1cc2ccccc2[nH]c1=O)c1ccccc1`, the “hERG current change (%, negative = inhibition) at 10uM” value is -11.8%.

Take `COc1ccc(NC(=O)OCCN2CCN(Cc3ccccc3)CCC2=O)cc1`: the “hERG current change (%, negative = inhibition) at 10uM” value is recorded as -9.25%.

On to `Cn1cc(/C=C(\NC(=O)c2ccccc2)C(=O)NCCCN2CCOCC2)c2ccccc21`, for which the “hERG current change (%, negative = inhibition) at 10uM” value is 3.43%. With `O=C(NC1CC2CCC1C2)C1CCN(S(=O)(=O)c2ccc(-c3nn[nH]n3)cc2)CC1` (stereo not drawn) the figure was 14.4%. As to `COc1ccc(C2C(C#N)=C(N)OC3=C2C(=O)CC(C)(C)C3)cc1` (stereo not drawn), the “hERG current change (%, negative = inhibition) at 10uM” value is 12.8%. With `Cc1c(C)n(CCc2ccccc2)c2ncnc(NCCCN(C)C)c12` the figure was -58%; with `CC(C)(C)c1nn(-c2ccccc2)c2[nH]c(=O)c(CNc3ccc4c(c3)OCCO4)cc12`, -4.99%.

Regarding `O=C(Nc1c(-c2ccccc2)nc2ncccn12)c1cc2ccccc2oc1=O`, the “hERG current change (%, negative = inhibition) at 10uM” value turned out to be -12.2%. Regarding `CCCc1[nH]nc2c1C(c1ccc(OC)c(Cn3nnc4ccccc43)c1)C(C#N)=C(N)O2` (stereo not drawn), the “hERG current change (%, negative = inhibition) at 10uM” value came out at -29.1%.

Regarding `COc1ccc(C(=O)NC(=S)NCc2cccnc2)cc1Cl`, the “hERG current change (%, negative = inhibition) at 10uM” value was -1.7%. For the molecule `Cc1ccc(C)c(NC(=O)NNC(=O)c2ccc3ccccc3c2O)c1`, the “hERG current change (%, negative = inhibition) at 10uM” value was 11.4%. With `O=C(Nc1ccc2c(c1)OCO2)C(=O)c1c[nH]c2ccccc12` the figure was 22.3%; with `COCCCN1CCN(C2Cc3ccccc3Sc3ccc(Cl)cc32)CC1.O=C(O)/C=C\C(=O)O` (stereo not drawn), -73.5%. For `CCOc1ccc(NC(=O)CSc2ccc(-c3cccnc3)nn2)cc1`, the “hERG current change (%, negative = inhibition) at 10uM” value turned out to be -5.55%. With `O=C(c1ccc2c(c1)OCO2)C1CCCN(Cc2cccc(C(F)(F)F)c2)C1` (stereo not drawn) the figure was -20.5%.

Consider `CN(CC(=O)Nc1ccc(N2CCOCC2)cc1)CC(=O)Nc1cccc(C#N)c1`, for which the “hERG current change (%, negative = inhibition) at 10uM” value was -13.9%. Turning to `O=C(CCSCc1ccc(Cl)cc1)NCCC1=CCCCC1`, the “hERG current change (%, negative = inhibition) at 10uM” value is 11.4%. With `Cc1nc(NCC(c2ccccc2)N(C)C)c2c(C)c(C)sc2n1` (stereo not drawn), the “hERG current change (%, negative = inhibition) at 10uM” value was -77.1%. With `CCn1c(SC)nnc1-c1nn(-c2ccccc2)ccc1=O`, the “hERG current change (%, negative = inhibition) at 10uM” value was determined as 11.3%. Consider `CCn1c(SCc2c(Cl)cccc2Cl)nnc1-c1nn(-c2ccccc2)ccc1=O`, for which the “hERG current change (%, negative = inhibition) at 10uM” value is -66.1%.

For the molecule `COC(=O)C1=C(C)N(Cc2cccnc2)C(=O)/C1=C\c1cccs1`, the “hERG current change (%, negative = inhibition) at 10uM” value was -89%. With `Cc1c(C)n(CC(O)CNc2ccccc2)c2ccccc12.O=C(O)C(=O)O` (stereo not drawn) the figure was 23.1%. Take `Cn1c(SCC(=O)N/N=C/C=C/c2ccco2)nc2ccccc21`: the “hERG current change (%, negative = inhibition) at 10uM” value was -42.9%. With `O=C(COc1ccccc1C(=O)Nc1ccccc1)NCCc1ccccc1`, the “hERG current change (%, negative = inhibition) at 10uM” value is on record as 34.4%. In the case of `c1ccc(CSc2ccc(-c3cccnc3)nn2)nc1`, the “hERG current change (%, negative = inhibition) at 10uM” value amounted to 6.82%. For the molecule `O=S(=O)(c1ccccc1C(F)(F)F)N1CCC(n2cnc3ccccc32)CC1`, the “hERG current change (%, negative = inhibition) at 10uM” value is -60.5%. Turning to `COc1ccc(N2CCN(C(=O)Cc3ccc(C)cc3)CC2)cc1`, the “hERG current change (%, negative = inhibition) at 10uM” value is recorded as -6.07%. For `COc1ccc(-n2cnnc2SCC(=O)N2CCN(c3ccccc3)CC2)cc1`, the “hERG current change (%, negative = inhibition) at 10uM” value was -36.2%. Turning to `C=CCSc1nnc(-c2ccccc2N=Cc2c(C)[nH]n(-c3ccccc3)c2=O)c(=O)[nH]1`, the “hERG current change (%, negative = inhibition) at 10uM” value is -26.5%. As for `Cc1ccc(C(=O)n2cnnc2N)cc1C`, the “hERG current change (%, negative = inhibition) at 10uM” value came out at -0.0756%. With `CC(C)C(=O)Nc1ccccc1N1CCN(C(=O)c2ccccc2)CC1` the figure was -14.2%; with `CCOC(=O)c1cnc2c(OC)cccc2c1Oc1ccccc1`, 3.3%; with `Cc1cccc(C2c3[nH]c4ccccc4c3CCN2C(=O)c2ocnc2C)n1` (stereo not drawn), -10.5%.

For `COc1cccc(CN(C)CC(=O)Nc2sc3c(c2C#N)CCC3)c1OC`, the “hERG current change (%, negative = inhibition) at 10uM” value was 10.3%. For `COc1ccc(C(=O)N2CCC(C(=O)N3CCN(Cc4ccccc4)CC3)CC2)cc1`, the “hERG current change (%, negative = inhibition) at 10uM” value is listed as -9.58%.

Turning to `Cc1cc(C)c2c(C)c(C(=O)Nc3c(C)n(C)n(-c4ccccc4)c3=O)oc2c1`, the “hERG current change (%, negative = inhibition) at 10uM” value is listed as -16.7%. With `COc1ccc(NC(=S)N(CCCN2CCOCC2)Cc2cn(C)c3ccccc23)cc1` the figure was -16.8%; with `CCSC1=C(C#N)C(c2ccc3c(c2)OCO3)C2=C(CCCC2=O)N1` (stereo not drawn), -23.4%; with `O=[N+]([O-])c1ccc(Sc2ccccn2)nc1`, 10.8%. Take `COc1ccccc1C1/C(=C(\O)c2ccc3c(c2)OCCO3)C(=O)C(=O)N1Cc1cccnc1` (stereo not drawn): the “hERG current change (%, negative = inhibition) at 10uM” value was 18.9%. Consider `Cn1c(SCc2ccc([N+](=O)[O-])cc2)nnc1-c1ccncc1`, for which the “hERG current change (%, negative = inhibition) at 10uM” value is reported as -52%. With `O=C(O)C(=O)O.O=[N+]([O-])c1ccc(OCCCCN2CCc3ccccc3C2)cc1`, the “hERG current change (%, negative = inhibition) at 10uM” value was -76.3%.
